Sampled rows, rich in hits. Any-hit rate of the full collection: about 12%.
Sfp PPTase inh: Sfp phosphopantetheinyl transferase inhibition; Potency, µM, for inactives: largest response in the series, negative = inhibition, actives largely listed as inhibitors; Biochemical Sfp PPTase activity, qHTS; Q9F4F7; 3.5% of 310,000 active; AID 1490;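 also: the enzyme is Sfp with the accession as filed and its product quenches rhodamine fluorescence; 0% = enzyme reaction without inhibitor and -100% = no enzyme wells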
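After 15 min at room temperature with compound, 15 nM Sfp received 5 uM rhodamine-CoA plus 12.5 uM BHQ-2-ybbR (50 mM Hepes pH 7.6, 10 mM MgCl2). Rate came from the fluorescence difference over 30 min, ex 525/em 598 nm.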
JMJD2A Tudor inh: JMJD2A Tudor domain (human) inhibition. O75164. AlphaScreen JMJD2A-Tudor / H3K4me3 peptide binding. Potency, µM (series often up to 114 µM), for the others: at the top dose activity change, negative = inhibition, most hits filed as inhibitors. 4.4% of 390,000 active. AID 504339; also: % is scaled to controls: 0 for no effect and ±100 for the full control effect; nearly all actives have a fitted effect of over 50% in size
HP1b chromo inh: inhibitors of HP1-beta chromodomain binding to methylated histone tails | P83916 | AID 540317 | Potency, µM (doses to about 114 µM), for inactives: at the highest dose activity change, negative = inhibition, hits mostly inhibitors | AlphaScreen HP1-beta / biotin-H3K9me3 peptide binding | 0.56% of 390,000 active; also: nearly all actives have a fitted effect of over 70% in size
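Compound inhibition of the preformed complex between 50 nM HP1-beta and 50 nM biotinylated H3K9me3 peptide was read by AlphaScreen. Buffer was PBS pH 7.4 with 0.01% Tween-20. Incubations ran 30 min at room temperature, with 10 ug/mL donor/acceptor beads.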
G9a inh: blocks human histone lysine methyltransferase G9a. Potency, µM (doses to about 102 µM), without a hit: at the top dose activity, negative = inhibition, actives largely listed as inhibitors. G9a H3K9 monomethylation, AlphaScreen, 2 h. AID 504332. 8.8% of 350,000 active; also: % is scaled to controls: 0 for no effect and ±100 for the full control effect; nearly all actives have a fitted effect of over 75% in size
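AlphaScreen read-out: biotin-H3K9 peptide (500 nM) methylation by 20 nM enzyme with 20 uM SAM, 2 h at room temperature after 15 min compound preincubation; anti-monomethyl H3K9 antibody plus donor/acceptor beads, 10 min dark.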
BAZ2B block: inhibitors of human BAZ2B bromodomain. Q9UIF8. AlphaScreen BAZ2B-H3K14Ac peptide displacement. Potency, µM (series often up to 114 µM), for the others: at the highest dose activity change, negative = inhibition, actives largely listed as inhibitors. 4.4% of 360,000 active; also: % is scaled to controls: 0 for no effect and ±100 for the full control effect; nearly all actives have a fitted effect of over 60% in size
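BAZ2B (50 nM) with biotin-H3(5-23)K14Ac peptide (50 nM) in PBS pH 7.4, 0.01% Tween-20, preformed 30 min, then compound 30 min at room temperature; top concentration 110uM. AlphaScreen streptavidin donor/nickel chelate acceptor beads (10 ug/mL final), 20 min dark, signal read.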
* hit, by the source's call; ? = inconclusive; nt = no result given; [ ] = another dose, or the depositor's remark. Calls follow the shape of the dose curve; as a rule, active = well fitted curve in the direction sought with a large enough effect; inconclusive = small, poorly fitted or top-dose-only effect, or another doubt; inactive = no such curve, though single readings can be large; an effect the other way counts as inactive or inconclusive. Potency is read from the fitted curve at half-maximal effect.

SMILES	Sfp PPTase inh	JMJD2A Tudor inh	HP1b chromo inh	G9a inh	BAZ2B block
COCCCn1c(=O)/c(=C\c2ccccc2OC(C)C)s/c1=C(/C#N)C(=O)Nc1ccc(C(=O)O)cc1	-25%	?	-15%	45µM*	50µM*
CCc1ccc(Nc2nnc(SCC(=O)NC(=O)CN3CCCC3=O)s2)cc1	nt	?	-6%	6.3µM*	?
COc1ccc(/C=C/C(=O)Nc2nc(C)cc(C)n2)cc1OC	9%	50µM*	?	nt	9%
Cn1c(=O)c2c(nc(CN3CCc4ccccc4C3)n2CCCO)n(C)c1=O	12%	1%	39%	11µM*	-14%
CCC(C(=O)Nc1nccs1)c1ccccc1 (stereo unspecified)	-9%	-18%	55%	16%[59 µM]	-6%
COc1cc(OC)c(OC)cc1/C=N/Nc1nc2ccccc2[nH]1	21%	-28%	43%	1%	-12%
COc1ccccc1CN(C)CC(=O)Nc1cccc(S(=O)(=O)N2CCCC2)c1	nt	0.79µM*	-17%	nt	nt
CSCC[C@@H](C(=O)Nc1cccc(F)c1)N1Cc2ccccc2C1=O	nt	-24%	26%	18µM*	-34%
O=C(Cc1nc2ccccc2s1)c1ccc(O)cc1O	50µM*	nt	nt	?	-3%
COc1ccccc1C(=O)NC(CCSC)C(=O)NCCCSc1ccccc1 (stereo unspecified)	nt	-34%	-12%	56µM*	?
CCOc1ccc(NC(=O)CC(Cc2cc(C)cc(C)c2)C(=O)O)cc1 (stereo unspecified)	8%	-12%	7%	-12%	31%
COc1ccc(N2CCN(Cc3nnnn3C3CCCCC3)CC2)cc1	-2%	-27%	?	50µM*	-39%
CCCCCCNc1ncnc2c1sc1nc(N3CCOCC3)c3c(c12)CCCC3	nt	-3%	46%	11%[59 µM]	4%
COc1cccc(Cn2c(=O)c(-c3ccc(F)cc3)nc3cnc(N(C)C)nc32)c1	11%	nt	nt	5%[0.501 µM]	nt
CS(=O)(=O)Nc1cccc(-c2cncnc2-n2ccnc2)c1	-5%	nt	nt	-3%[0.501 µM]	nt
CCCN(C(=O)Cn1c(=O)oc2cc(Cl)ccc21)c1ccc(C(C)C)cc1	nt	18%	55%	?	-12%
COc1ccccc1N1CCN(C(=O)c2ccc3[nH]c4c(c3c2)CCCC4)CC1	-21%	50µM*	?	?	45µM*
O=S(=O)([O-])C(c1ccccc1)[n+]1ccccc1 (stereo unspecified)	nt	-8%	38%	?	0%
Nc1nc2c([nH]c(=S)n2C2OC(CO)C(O)C2O)c(=O)[nH]1 (stereo unspecified)	45µM*	nt	nt	nt	nt
CCOCCc1nn2c(=O)cc(COC(=O)Cc3ccccc3)nc2s1	nt	-11%	28%	27%[59 µM]	-8%
O=C(Nc1ccccc1)N(CCN1CCOCC1)Cc1cccc(Cl)c1	13%	-16%	14%	-3%	3%
Cc1cccc(N(CC(=O)NCCSc2ccc(Cl)cc2)S(C)(=O)=O)c1C	nt	0%	43%	-25%[59 µM]	7%
COc1ccccc1CNC(=O)CSc1ccc(C(=O)Nc2ccccc2OC)cc1[N+](=O)[O-]	50µM*	-10%	13%	10%	?
CCOc1ccc(NC(=O)Cn2ccn(-c3ccc(F)c(F)c3)c(=O)c2=O)cc1	nt	-15%	16%	3%[59 µM]	-15%
O=C(CNC(=O)c1ccccc1)NCCCSc1ccccc1	nt	-5%	35%	nt	nt
SMILES	Sfp PPTase inh	JMJD2A Tudor inh	HP1b chromo inh	G9a inh	BAZ2B block
COc1ccc(C(=O)Nc2nc(C)cc(C)n2)cc1[N+](=O)[O-]	7%	-8%	36%	7%[59 µM]	0%
O=C(NNc1ccccc1F)c1cccs1	nt	-10%	58%	nt	nt
CC(=O)N1CCN(C(=O)CCN(c2ccccc2)S(=O)(=O)c2ccc(C)cc2)CC1	nt	-14%	1%	-7%[0.501 µM]	-3%
S=c1[nH]nc(Cc2noc3ccccc23)n1-c1ccccc1	7%	11µM*	19%	2.8µM*	0%
CC(=O)Nc1cccc(NC(=O)COc2ccc3c(c2)OCO3)c1	2%	-18%	-12%	2%	?
COC(=O)c1ccc2c(c1)NC(=O)c1ccccc1S2	1%	-1%	22%	?	-12%
CCN(CC(=O)NCc1ccc(Cl)cc1)C(=O)c1ccc(C#N)cc1	-1%	-6%	32%	40µM*	-6%
Cc1ccccc1-n1nc2c(c1NC(=O)c1cccc(F)c1)CS(=O)C2 (stereo unspecified)	5%	-10%	54%	50µM*	9%
O=C(C[C@@H]1C/C=C\CCCC(=O)OC[C@@H]2CCCN2C1=O)NCCO	nt	-14%	39%	nt	nt
O=C(Nc1cccc2[nH]ncc12)NS(=O)(=O)c1ccccc1	-15%	-5%	37%	40µM*	?
CCN(C(=O)COC(=O)c1ccc2[nH]c3c(c2c1)CCCC3)C1CCS(=O)(=O)C1 (stereo unspecified)	9%	-35%	-28%	50µM*	?
COc1cc2c(cc1Cl)/C(=C\CCN(C)C)c1ccccc1S2	-18%	?	?	?	?
Cc1cc2cc(CNC(=O)c3ccc(C)c([N+](=O)[O-])c3)ccc2[nH]1	9%	?	-12%	56µM*	?
CC(=O)Nc1ccc(NC(=O)CSc2ccc(-c3cccs3)nn2)cc1	-17%	-6%	20%	10%	-11%
Cc1cc(SCC(=O)OCC(=O)N(C)c2ccccc2)nc2ccccc12	nt	6%	37%	5%[59 µM]	1%
CCOc1ccc(CN(CCC#N)C(=S)NC(=O)c2ccccc2)cc1	-3%	-25%	36%	1.4µM*	-37%
COc1ccc(/C=C2\SC(=S)N(CCC(=O)Nc3ccc(C(=O)O)cc3)C2=O)cc1OC	2%	?	-29%	-37%	-22%
Cc1cccc(-n2cc3c(=O)n(C)c(=O)n(C)c3c2)c1	-11%	-17%	20%	nt	?
CC(=O)Nc1ccc(NC(=O)c2nc(S(=O)(=O)Cc3ccc(F)cc3)ncc2Cl)cc1	nt	-11%	40%	?	1%
Cc1c(Cl)cnc(NC(=O)COC(=O)/C=C/c2ccco2)c1Cl	nt	?	-4%	45µM*	50µM*
CC(C)CC(COCc1ccc([N+](=O)[O-])cc1)N1CCN(C(=O)c2ccc(C(F)(F)F)cc2)CCC1=O (stereo unspecified)	5%	-20%	25%	50µM*	?
O=C(O)/C(=C\c1ccc(-c2ccc(F)cc2)o1)c1ccccc1	8.9µM*	?	2%	?	nt
COC(=O)c1cc(NC(=O)c2ccc(OC)cc2)c(=O)oc1C	-13%	-16%[11.4 µM]	1%	-26%	-2%
CC1(C)OC2C(CO)OC(n3cnc4c(=S)nc[nH]c43)C2O1 (stereo unspecified)	16µM*	?	?	8.9µM*	50µM*

From PubChem
